# Compound activity as filed in PubChem.
# A selection: hits, their analogues and other compounds. The true share with any hit is near 3.8%.
# ERb coact inh = blocks coactivator binding to human estrogen receptor beta | Q92731 | TR-FRET ER-beta LBD / SRC1-Cy5 peptide binding; receptor agonist-loaded with 1 µM estradiol | 86,000 tested, 1.3% active | inhibition, % at 25.6 µM;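 active means compounds whose percent inhibition of the receptor-coactivator binding signal exceeds about 50% in the single-dose screen, limit read from the data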;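 further: 0% = receptor plus peptide wells without compound and 100% = peptide-only wells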
# ERa coact pot = ER-alpha (human) coactivator binding potentiation. TR-FRET ERalpha-LBD/SRC-Cy5 coactivator binding, 2 h; 100 = basal binding, no effect. coactivator binding (% of control), % at 25.6 µM. P03372. 86,000 tested, 1.3% active. AID 639; in the data active means activity above about 200%;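 further: binding measured in presence of low estradiol as agonist stimulus; 0% = peptide alone without receptor and 100% = receptor with peptide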
# MT1-MMP txn act = MT1-MMP promoter transcription activation | HT1080 MT1-MMP promoter luciferase reporter, luminescence, overnight; active compounds read high | activation factor at 10 µM | 86,000 tested, 0.16% active;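 active means activation factor of at least 2 for MT1-MMP transcription at 10 µM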
# hDAT+cocaine = modulates human dopamine transporter uptake under cocaine. B-score at 10 µM. LLC-PK1 hDAT cells, [14C]-dopamine uptake with cocaine IC80; actives deviate in either direction. Q01959. 110,000 tested, 1.3% active;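 active means Z score or B-score, a plate-position-corrected score, falls beyond the plate's 99.7% confidence bounds, in either direction; inactive means both scores lie inside the 99.7% bounds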;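 further: scored against the spread of the other compound wells on the same plate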
# Target sequence (Q01959 whole entry, looked up): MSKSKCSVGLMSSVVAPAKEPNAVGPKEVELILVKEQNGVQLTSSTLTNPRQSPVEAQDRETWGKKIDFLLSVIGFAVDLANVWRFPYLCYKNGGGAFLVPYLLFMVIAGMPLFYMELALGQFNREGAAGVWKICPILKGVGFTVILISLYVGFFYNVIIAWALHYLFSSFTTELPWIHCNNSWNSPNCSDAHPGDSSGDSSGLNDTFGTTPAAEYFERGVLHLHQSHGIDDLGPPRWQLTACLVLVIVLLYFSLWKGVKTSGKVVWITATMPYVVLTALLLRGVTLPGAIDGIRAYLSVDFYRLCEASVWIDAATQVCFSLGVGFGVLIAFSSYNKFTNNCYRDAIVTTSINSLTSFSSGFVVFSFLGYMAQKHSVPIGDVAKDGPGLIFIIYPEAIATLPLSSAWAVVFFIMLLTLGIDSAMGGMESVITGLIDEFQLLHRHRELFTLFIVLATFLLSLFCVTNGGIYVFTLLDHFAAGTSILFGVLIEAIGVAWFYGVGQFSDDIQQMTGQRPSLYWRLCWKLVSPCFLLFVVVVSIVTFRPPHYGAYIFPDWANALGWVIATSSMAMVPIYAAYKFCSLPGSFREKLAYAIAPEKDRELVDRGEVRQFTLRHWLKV
# ERa SRC1 inh = ER-alpha (human) coactivator binding inhibition; TR-FRET ER-alpha LBD / SRC-1 peptide, estradiol-bound; inhibition, % at 25.6 µM; 86,000 tested, 1.7% active; in the data active means inhibition above about 50%;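 further: 0% = receptor plus peptide control and 100% = peptide only without receptor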
# * = called active by the depositor; x = no result shown; [ ] = remark or other dose.
SMILES,ERb coact inh,ERa coact pot,MT1-MMP txn act,hDAT+cocaine,ERa SRC1 inh
COc1ccc2nc(NC(=O)CSc3nc4cccnc4n3C)sc2c1,28,164,1,0.37,23
CCN1CCN(Cc2ccc(NC(=O)c3ccc(C)c(NC(=O)c4ccno4)c3)cc2C(F)(F)F)CC1,x,x,x,-0.016,x
C=C(C)CSc1nc2c(cc1C#N)CCC2,99*[fluorescence artefact?],125,1.1,-1.5,4
CC(CCCCC(=O)Nc1ccc(C(F)(F)F)cc1)NCCc1cnc[nH]1 (stereo not drawn),x,x,x,-0.63,x
CCCCc1c(C)nn(-c2nnc3c4ccccc4n(CC)c3n2)c1C,31,141,1,1.1,52*[fluorescence artefact?]
CC(C)c1nc2sc3c(NCc4ccco4)ncnc3c2c2c1COC(C)(C)C2,41,138,1,1.4,54*[fluorescence artefact?]
Cc1ccccc1-c1ccc(Nc2ccc(N3CCOCC3)cc2)nn1,80*[fluorescence artefact?],7,1.2,0.58,99*[fluorescence artefact?]
O=C(O)C1CCCCC1C(=O)NCCCc1ccccc1 (stereo not drawn),3,268*,1,-0.41,-2
CC(C)=CC(=O)OCC(=O)Nc1ncc(Cl)c(C)c1Cl,31,37,1.2,-0.33,28
CCc1cc2cc(C(=O)Nc3ccccc3F)sc2s1,-1,152,1.7,0.012,-25
O=C(COC(=O)c1ccccc1NC(=O)c1ccco1)NCCC1=CCCCC1,98*[fluorescence artefact?],112,1.3,0.75,-5
Cc1n(CC(O)COC2CCCCC2)c2ccccc2[n+]1C (stereo not drawn),-6,116,1.1,-1.5,-6
Cc1nn(Cc2ccc(Cl)cc2)c(C)c1NC(=O)c1cc(-c2ccc3c(c2)OCO3)on1,19,74,1.1,0.0066,70*[fluorescence artefact?]
O=C(O)C(Cc1ccccc1)N1C(=O)/C(=C/c2cccc3ccccc23)SC1=S (stereo not drawn),x,x,x,-2.7*,x
Cc1ccc(S(=O)(=O)c2nc(-c3ccc(F)cc3)oc2SCC(=O)NCC2CCCO2)cc1 (stereo not drawn),15,310*[fluorescence artefact?],1.1,-0.029,39
Cc1ccc2c(COC(=O)c3n[nH]c4ccccc34)cc(=O)oc2c1,15,200*,1.4,-0.83,16
N#Cc1ccc(NC(=O)c2cc3cc4c5c(c3oc2=N)CCCN5CCC4)cc1,49,71,1.3,x,64*
COc1cccc(-n2c(SCC(=O)N3CCCC3)nc3c([nH]c4ccccc43)c2=O)c1,45,285*[fluorescence artefact?],1.2,x,40
O=C(CSc1nnc(-c2ccc(OC(F)F)cc2)o1)NC(=O)NCc1ccco1,53*,112,1.2,-0.85,67*
CCCC1=C(C(=O)OCC)C(c2cc(Cl)cc(OC)c2OCC(=O)OCC)NC(=O)N1 (stereo not drawn),-6,106,1,0.12,25
COc1cc(NCCCC(C)N)c2ncccc2c1 (stereo not drawn),90*[fluorescence artefact?],4,1.1,-0.94,70*[fluorescence artefact?]
COC(=O)[C@@H]1C[C@@]2(O)[C@@H](O)[C@@H](O)[C@@H](O)C[C@H]2N1Cc1ccc(Cl)cc1,x,x,1.1,-0.15,x
O=C(Nc1nccs1)c1nc(-c2ccccc2)n(-c2ccccc2)n1,4,343*,1.2,0.03,-5
CN(C)c1nc(OCCNC(=O)COc2ccccc2Cl)nc(N(C)C)n1,-2,112,1.2,0.13,9
CCC/C=C(\CCC)C(NS(=O)(=O)c1cccs1)c1ccc(C(=O)OC)cc1 (stereo not drawn),x,x,1.2,x,x
SMILES,ERb coact inh,ERa coact pot,MT1-MMP txn act,hDAT+cocaine,ERa SRC1 inh
C[C@]12CC[C@H]3C(=CCc4cc(O)ccc43)[C@@H]1CCC2=O,13,206*,1.5,-0.3,16
CCN(CC(=O)Nc1cc(C)nn1-c1nc(C)cc(C)n1)Cc1ccccc1,-12,99,1.3,x,-6
O=C(Nc1cccc2cccc(NC(=O)c3ccco3)c12)c1ccco1,52*,62,1.1,-0.8,22
C#CCNC(=O)C1=C[C@@H](c2coc3ccccc3c2=O)C[C@@H](OCc2ccc(CO)cc2)O1,x,x,x,-0.76,x
N#Cc1c(NC(=O)CSc2nnc(-c3ccncc3)n2CC2CCCO2)sc2c1CCCC2 (stereo not drawn),-5,115,1,2.5,-4
CC(C)[C@@H](C(=O)N1CCNCC1)n1cc(CCO)nn1,x,x,x,-0.98,x
CC(=O)O[C@@H]1[C@@H](OC(C)=O)[C@H](n2ccc3cc([N+](=O)[O-])ccc32)OC[C@@H]1OC(C)=O,1,92,1.2,0.57,-9
Cc1nc2c(c(=O)n1CC1CCCO1)c1nc3ccccc3nc1n2Cc1ccc2c(c1)OCO2 (stereo not drawn),58*[fluorescence artefact?],108,1.2,x,69*[fluorescence artefact?]
COc1ccc(C(=O)c2oc3ccccc3c2N)cc1,-2,80,2.3*,0.22,-6
Cc1onc(-c2ccccc2Cl)c1C(=O)Nc1nnc(-c2ccc(F)cc2)s1,x,x,1,2.7*,x
O=C(Nc1nnc(C2CCCCC2)s1)c1ccco1,-6,100,1.3,-1.7*,-10
CC1(C)CC(=O)C2=C(C1)OC(N)=C(C#N)C21CCC2(CC1)OCCO2,-30,107,1,23*,-50
O=C(Cn1c(=O)n(Cc2ccco2)c(=O)c2ccccc21)Nc1cccc(Cl)c1,5,144,1.1,-1.3,7
CCN(CC)S(=O)(=O)c1ccc(Cc2ncc(C(F)(F)F)cc2Cl)s1,-9,99,1,0.88,5
COc1ccc(CC(=O)N2CC(C)CC(C)C2)cc1OC (stereo not drawn),84*[fluorescence artefact?],93,1,-0.93,-3
Cc1ccccc1NC(=O)c1ccc(F)c(S(=O)(=O)N2CCN(c3ccccn3)CC2)c1,3,108,1,-0.25,-12
CCn1c2ccccc2c2nc3ccccc3nc21,0,94,1.3,0.22,-2
Cc1cccc(NC(=O)CSc2nnc(-c3ccco3)c(-c3ccco3)n2)c1C,77*[fluorescence artefact?],32,1.2,-0.35,74*[fluorescence artefact?]
O=c1cc(-c2ccccc2Cl)oc2c(NS(=O)(=O)c3cccs3)ccc(O)c12,x,x,x,0.52,x
Nc1nnc(SCc2cccc(C(F)(F)F)c2)s1,1,132,1.3,-2.7*,1
COc1ccc(OC(=O)c2cc(S(=O)(=O)N3CCCC3)ccc2Cl)cc1,-14,97,1.4,-2.3*,9
CC1CCCN(C(=O)CSCC(=O)N=c2sc3ccccc3n2C)C1 (stereo not drawn),-2,102,x,2.7*,-1
CCOC(=O)N1CCC(NC(=O)Cn2ncc3c4ccccc4n(C)c3c2=O)CC1,-10,136,1.2,-0.12,1
C=CCn1c(SCC(=O)Nc2cccc(OC)c2)nnc1-c1cccnc1,-6,226*,1.2,0.76,1
COc1ccc(Br)cc1/C=c1\sc2nc(-c3ccco3)nn2c1=O,x,x,1.1,0.18,x
O=C(Nc1nc(-c2nc3ccccc3s2)cs1)C1COc2ccccc2O1 (stereo not drawn),30,128,1.5,-0.51,68*
CCC1=C2CC[C@H]3C(=O)NC(=O)[C@H]3[C@H]2[C@@]2(Cc3ccccc3)C(=NCC3CC3)OC(=O)N2C1=O,x,x,1.2,x,x
COC(=O)/C=C/c1cc(F)ccc1S(=O)(=O)NC(C)(C)C,x,x,x,-0.46,x
CSc1cc(-c2ccc(Cl)cc2)c(C(=O)NN)s1,x,x,x,3.2*,x
CC(=O)N1CC=CC1(C)C(=O)NCc1ccc(C)o1 (stereo not drawn),x,x,0.9,x,x
